Laboratory results as given in PubChem BioAssay.
Active and inactive are the calls of the source.

What was measured:
[1] = test system: PRMT1 (protein arginine N-methyltransferase 1); assay: small molecules binding arginine methyltransferase PRMT1 – biochemical, small-molecule microarray, 635 nm fluorescence, primary screen (AID 1088); details: higher = more signal;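 also: binding of Prmt1 protein to compounds spotted on small-molecule microarray slides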
[2] = growth effects on S. cerevisiae YJM789 – YJM789 clinical isolate, OD600, 24 h, basal, primary screen (AID 1089); details: higher = more signal, called active from +8 up or from −8 down;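 also: growth of clinical yeast isolate S. cerevisiae YJM 789 seeded 1000 cells per well; test concentration not given here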
[3] = S. pombe growth modifiers, basal conditions – strain 972, OD600, 24 h, no modulator, primary screen (AID 1090);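 also: basal condition with compound alone and no growth modifier present; test concentration not given here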; details: S. pombe 972 growth, higher = more signal, called active from +8 up or from −8 down
[4] = budding yeast growth modifiers under rapamycin – strain BY4716, OD600, 96 h, primary screen (AID 1091); also: test concentration not given here; details: S. cerevisiae BY4716 + rapamycin, higher = more signal, called active from +8 up or from −8 down
[5] = target: Torsin-1A-interacting protein 2 (Homo sapiens) (UniProt Q8NFQ8); assay: small molecules binding lysate-expressed LULL1 – cell lysate, human LULL1 lysate, 635/667 nm fluorescence, primary screen (AID 1092); details: small-molecule microarray, hLULL1 lysate binding, 635 nm fluorescence; higher = more signal;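 also: probe is lysate of COS7 cells overexpressing human LULL1; score merges per-feature 667 nm fluorescence with signal-to-noise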
[6] = optical density change of DRC41 E. coli – strain DRC41, OD650, 24 h, E. coli filamentation project, primary screen (AID 1093);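 also: MC1000 strain lacking acrAB efflux and sulA so SOS filamentation is blocked; test concentration not given here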; details: E. coli DRC41 growth, higher = more signal, called active from +8 up or from −8 down
[7] = probe aLefty2 binding to arrayed compounds – biochemical, biotinylated probe, 635/667 nm fluorescence, primary screen (AID 1094); details: small-molecule microarray, higher = more signal;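 also: score merges spot fluorescence near 667 nm with spot signal-to-noise ratio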
[8] = test system: Noggin (protein binding on small-molecule microarray); assay: small molecules binding Noggin protein – biochemical, 635/667 nm fluorescence, primary screen (AID 1095); details: 635 nm fluorescence, higher = more signal;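 also: score merges 667 nm feature fluorescence with signal to noise over triplicate slides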
[9] = target: Neurogenic locus notch homolog protein 3 (Homo sapiens) (UniProt Q9UM47); assay: small molecules binding NOTCH3 protein – biochemical, 635/667 nm fluorescence, primary screen (AID 1096); details: small-molecule microarray, 635 nm fluorescence, higher = more signal
[10] = probe aEGFR binding to arrayed compounds – biochemical, biotinylated probe, 635/667 nm fluorescence, primary screen (AID 1097); details: small-molecule microarray, higher = more signal;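 also: probe is a biotinylated anti-EGFR antibody binding compounds printed on slides; score combines fluorescence near 667 nm and signal to noise of each spot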

Sequence of Neurogenic locus notch homolog protein 3 (Homo sapiens) (Q9UM47 whole entry, looked up): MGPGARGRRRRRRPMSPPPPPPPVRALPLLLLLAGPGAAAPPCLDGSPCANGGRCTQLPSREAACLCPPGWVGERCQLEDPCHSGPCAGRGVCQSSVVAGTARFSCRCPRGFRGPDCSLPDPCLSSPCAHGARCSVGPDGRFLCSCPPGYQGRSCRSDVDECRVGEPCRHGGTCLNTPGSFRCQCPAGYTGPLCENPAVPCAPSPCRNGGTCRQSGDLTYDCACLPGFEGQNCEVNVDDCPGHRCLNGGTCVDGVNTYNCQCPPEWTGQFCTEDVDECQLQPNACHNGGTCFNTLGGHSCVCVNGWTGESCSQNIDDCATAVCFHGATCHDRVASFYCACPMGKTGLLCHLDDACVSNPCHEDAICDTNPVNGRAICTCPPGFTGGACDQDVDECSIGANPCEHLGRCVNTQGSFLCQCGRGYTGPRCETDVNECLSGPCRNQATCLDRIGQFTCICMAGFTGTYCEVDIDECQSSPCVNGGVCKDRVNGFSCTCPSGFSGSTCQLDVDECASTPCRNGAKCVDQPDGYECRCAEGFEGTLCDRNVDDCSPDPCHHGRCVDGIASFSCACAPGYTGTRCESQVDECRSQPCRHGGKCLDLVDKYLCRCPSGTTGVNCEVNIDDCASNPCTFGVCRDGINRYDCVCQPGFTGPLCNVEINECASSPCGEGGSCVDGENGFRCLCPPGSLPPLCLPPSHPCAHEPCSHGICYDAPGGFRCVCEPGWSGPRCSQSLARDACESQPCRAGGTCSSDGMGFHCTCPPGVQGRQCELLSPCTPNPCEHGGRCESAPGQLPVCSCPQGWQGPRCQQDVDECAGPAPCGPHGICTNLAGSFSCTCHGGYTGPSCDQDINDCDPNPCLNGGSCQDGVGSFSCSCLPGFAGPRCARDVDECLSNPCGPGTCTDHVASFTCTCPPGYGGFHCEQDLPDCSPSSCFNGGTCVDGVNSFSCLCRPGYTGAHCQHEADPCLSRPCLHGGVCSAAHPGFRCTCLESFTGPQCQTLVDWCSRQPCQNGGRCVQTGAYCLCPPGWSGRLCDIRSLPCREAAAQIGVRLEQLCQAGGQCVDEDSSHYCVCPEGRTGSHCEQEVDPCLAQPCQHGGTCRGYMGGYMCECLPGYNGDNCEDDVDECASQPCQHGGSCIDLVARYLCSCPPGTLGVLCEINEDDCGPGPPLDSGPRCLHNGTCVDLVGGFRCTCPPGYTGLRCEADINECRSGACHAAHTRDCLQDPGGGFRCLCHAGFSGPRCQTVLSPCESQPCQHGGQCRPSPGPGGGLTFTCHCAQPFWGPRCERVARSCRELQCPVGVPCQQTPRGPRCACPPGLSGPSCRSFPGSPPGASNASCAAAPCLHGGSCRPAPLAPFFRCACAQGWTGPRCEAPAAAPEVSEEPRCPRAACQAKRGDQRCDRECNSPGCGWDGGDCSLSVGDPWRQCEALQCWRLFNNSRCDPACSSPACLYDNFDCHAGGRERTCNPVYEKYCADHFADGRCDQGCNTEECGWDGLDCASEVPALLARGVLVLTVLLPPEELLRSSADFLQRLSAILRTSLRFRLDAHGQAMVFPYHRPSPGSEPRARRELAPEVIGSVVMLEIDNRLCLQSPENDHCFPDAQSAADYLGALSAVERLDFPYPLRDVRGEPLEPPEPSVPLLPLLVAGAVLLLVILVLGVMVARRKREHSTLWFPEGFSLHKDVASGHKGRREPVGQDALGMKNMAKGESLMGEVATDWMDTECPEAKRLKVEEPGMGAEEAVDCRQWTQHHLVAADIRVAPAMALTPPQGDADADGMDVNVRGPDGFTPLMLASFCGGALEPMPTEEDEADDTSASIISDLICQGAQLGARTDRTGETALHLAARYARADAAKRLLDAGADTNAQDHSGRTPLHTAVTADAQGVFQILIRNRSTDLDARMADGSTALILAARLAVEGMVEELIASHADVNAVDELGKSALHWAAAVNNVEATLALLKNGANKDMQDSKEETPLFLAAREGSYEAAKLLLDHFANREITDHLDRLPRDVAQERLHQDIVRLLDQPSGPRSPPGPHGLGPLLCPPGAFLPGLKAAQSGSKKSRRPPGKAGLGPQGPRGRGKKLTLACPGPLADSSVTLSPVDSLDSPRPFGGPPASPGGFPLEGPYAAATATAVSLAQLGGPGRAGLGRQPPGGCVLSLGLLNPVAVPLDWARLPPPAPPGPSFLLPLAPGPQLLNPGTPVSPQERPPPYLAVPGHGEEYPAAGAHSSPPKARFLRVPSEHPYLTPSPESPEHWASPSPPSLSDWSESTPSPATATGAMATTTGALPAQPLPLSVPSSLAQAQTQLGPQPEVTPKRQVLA
Sequence of Torsin-1A-interacting protein 2 (Homo sapiens) (Q8NFQ8 whole entry, looked up): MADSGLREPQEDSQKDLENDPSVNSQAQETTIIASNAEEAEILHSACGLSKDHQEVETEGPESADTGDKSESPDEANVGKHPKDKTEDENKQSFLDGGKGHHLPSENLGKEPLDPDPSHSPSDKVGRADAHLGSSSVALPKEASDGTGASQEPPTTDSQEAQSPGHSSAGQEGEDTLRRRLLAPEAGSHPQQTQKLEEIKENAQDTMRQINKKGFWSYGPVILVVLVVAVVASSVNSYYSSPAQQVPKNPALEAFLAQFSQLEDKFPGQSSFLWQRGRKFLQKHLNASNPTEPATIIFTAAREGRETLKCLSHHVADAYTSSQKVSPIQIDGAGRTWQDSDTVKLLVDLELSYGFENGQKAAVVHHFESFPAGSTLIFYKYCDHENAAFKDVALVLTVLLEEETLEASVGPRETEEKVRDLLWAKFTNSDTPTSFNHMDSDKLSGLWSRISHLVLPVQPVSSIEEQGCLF

Structure (SMILES)	composite z-score [1]	z-score [2]	z-score [3]	z-score [4]	composite z-score [5]	z-score [6]	composite z-score [7]	composite z-score [8]	composite z-score [9]	composite z-score [10]
COc1ccc(OC[C@@H]2CC3[C@@H](c4ccc(Br)cc4)[C@H](C)CC[C@H]3C(=O)O2)cc1 (stereo not given in full)	0.112	-0.251 (inactive)	-2.64 (inactive)	0.0176 (inactive)	0.82	-0.145 (inactive)	-0.158	0.991	0.509	-0.159
CC(=O)OC[C@H]1O[C@H](CC=NO[C@H](C)c2cn([C@@H]3COC[C@H]3O)nn2)C=C[C@@H]1OC(C)=O	0.611	-2 (inactive)	-0.535 (inactive)	-0.277 (inactive)	-0.3	-0.763 (inactive)	-0.23	0.411	0.212	-0.0845
COC(=O)CC=C[C@@H](C)[C@@H](C=NOC(C)CN1CCCCc2nc(C)c(C)cc21)NS(=O)(=O)c1ccc(C)cc1 (stereo not given in full)	0.63	-1.12 (inactive)	0.22 (inactive)	0.121 (inactive)	-0.137	0.86 (inactive)	0.0768	0.52	0.265	-0.0836
COc1ccc(COC(=O)NN=C2C[C@@H](O)[C@@H](O)[C@@H]3[C@@H]4C(=O)N([C@@H](C)c5ccccc5)C(=O)[C@@H]4CC[C@H]23)cc1	-0.517	-0.21 (inactive)	-0.0145 (inactive)	-0.556 (inactive)	0.621	0.92 (inactive)	0.484	-0.245	-0.184	-0.137
C[C@H]1CC[C@H]2C(=O)OC(COc3ccc(C(C)(C)C)cc3)CN2[C@@H]1c1ccc(Br)cc1 (stereo not given in full)	1.02	-0.498 (inactive)	-17.9 (active)	-1.73 (inactive)	1.25	1.24 (inactive)	-0.139	0.756	0.165	-0.175
COC(=O)[C@H](C)NC(=O)CC=C[C@@H](C)[C@@H]1C=C[C@H](O)[C@@H](CO)O1	0.854	0.351 (inactive)	0.245 (inactive)	0.358 (inactive)	0.248	1.02 (inactive)	-0.0381	1.34	0.873	0.241
CCC1=NOC(CCC2CC(OC(=O)NCc3cccc4c3OCO4)CC3(CCCC(COC(=O)NCCc4ccc(Cl)cc4)O3)O2)C1 (stereo not given)	0.616	-0.57 (inactive)	0.232 (inactive)	0.407 (inactive)	1.59	0.812 (inactive)	-0.186	0.379	-0.165	-0.125
CCc1cc2c(nc1CC)CCN(CCC(C)=NOC[C@@H](C)[C@H](OCc1ccccc1)C(C)C)C2	0.0757	-2.41 (inactive)	-4.16 (inactive)	-1.32 (inactive)	0.198	-0.966 (inactive)	-0.224	-0.249	-1.38	-0.25
Cc1ccc2[nH]c3nc(CCCn4ccnc4-c4ccccc4)nnc3c2c1	0.842	0.324 (inactive)	0.0855 (inactive)	-0.425 (inactive)	1.38	1.13 (inactive)	0.504	0.385	1.12	-0.009
CSCC[C@@H]1NC(=O)CC=C[C@@H](C)COC(=O)[C@H](C)COC1=O	1.53	-2.12 (inactive)	-1.99 (inactive)	-0.894 (inactive)	-0.265	0.453 (inactive)	-0.295	2.11	0.883	0.702
CC(C)[C@@H](OCc1ccccc1)[C@H](C)C=NO[C@H](C)c1cn([C@@H]2COC[C@H]2O)nn1	1.55	-1.02 (inactive)	-0.121 (inactive)	0.0703 (inactive)	1.28	1.13 (inactive)	-0.162	0.871	0.968	-0.0111
COc1ccc(O[C@H]2C=C[C@@H](C#Cc3ccccc3)O[C@@H]2CO)cc1	0.718	-0.315 (inactive)	-20.4 (active)	-0.731 (inactive)	1.88	1.3 (inactive)	-0.248	1.15	0.402	-0.125
CO[C@@H]1COC(=O)[C@H](CCSC)NC(=O)CC=C[C@@H](C)COC(=O)[C@@H]2CCCN2C(=O)CC=C[C@H]1C	0.888	-0.0153 (inactive)	-1.33 (inactive)	-0.495 (inactive)	-0.389	-0.135 (inactive)	-0.261	0.862	0.468	-0.0675
CON=C(C)CCN1CCCc2nc(C)c(C)cc21	1.43	-0.596 (inactive)	-0.837 (inactive)	0.0921 (inactive)	1.92	0.0129 (inactive)	-0.0179	0.513	0.632	0.0376
COc1cccc([C@H]2Oc3ccc(OC)cc3C(=NOCC[C@@H]3C=C[C@H](OC(C)=O)[C@@H](COC(C)=O)O3)[C@@H]2O)c1	0.829	0.243 (inactive)	0.594 (inactive)	0.0357 (inactive)	1	0.677 (inactive)	-0.0769	0.475	0.647	0.0281
COC(=O)[C@H](C)NC(=O)CCC1CC(OC(=O)NCc2cccc3ccccc23)CC2(CCCC(COC(=O)NCCOc3ccccc3)O2)O1 (stereo not given in full)	1.53	-0.534 (inactive)	-0.231 (inactive)	-0.576 (inactive)	2.21	0.544 (inactive)	-0.208	0.11	0.377	-0.145
CC(=O)OC[C@H]1O[C@H](CC=NOCC[C@@H]2C=C[C@H](OC(C)=O)[C@@H](COC(C)=O)O2)C=C[C@@H]1OC(C)=O	1.46	-0.996 (inactive)	0.526 (inactive)	-0.0043 (inactive)	0.137	0.712 (inactive)	0.0024	0.772	0.757	0.0707
COc1ccc(O[C@H]2C=C[C@@H](c3ccccc3)O[C@@H]2CON=C2c3cc(OC)ccc3O[C@H](c3cccc(OC)c3)[C@H]2O)cc1	0.554	-0.0549 (inactive)	0.281 (inactive)	-0.0588 (inactive)	0.585	0.0551 (inactive)	-0.231	1.4	0.927	-0.171
CO[C@H]1COC(=O)CCC[C@H](C)[C@@H](OC)COC(=O)CC=C[C@@H]1C	0.411	0.0303 (inactive)	0.197 (inactive)	-1.08 (inactive)	-0.355	0.556 (inactive)	-0.0448	0.409	0.0682	-0.0405
CCCNC(=O)OC[C@H]1O[C@H](CCON=C[C@@H](C)[C@H](OCc2ccccc2)C(C)C)C=C[C@@H]1Oc1ccc(OC)cc1	-0.295	-2.24 (inactive)	-1.52 (inactive)	-0.25 (inactive)	-0.605	-1.13 (inactive)	-0.0753	-0.0593	-0.942	-0.141
CO[C@@H]1COC(=O)CC=C[C@H](C)[C@H](OC)COC(=O)[C@@H]2CCCN2C(=O)CC=C[C@H]1C	0.684	0.0396 (inactive)	-0.719 (inactive)	-0.249 (inactive)	-0.722	0.127 (inactive)	-0.225	1.78	-0.128	0.153
CC(CCN1CCCc2nc(C)c(C)cc21)=NO[C@H](C)c1cn([C@H](CO)Cc2ccccc2)nn1	1.56	1.09 (inactive)	0.374 (inactive)	0.399 (inactive)	0.894	-0.748 (inactive)	-0.0441	0.633	1.01	0.0386
CCc1cc2c(nc1CC)CCN(CCC(C)=NOC(C)CN1CCCCc3nc(C)c(C)cc31)C2 (stereo not given)	1.49	-0.379 (inactive)	-16.2 (active)	-0.755 (inactive)	2.42	0.546 (inactive)	0.0809	0.932	1.08	0.142
CC(CCN1CCc2nc(-c3ccccc3)c(-c3ccccc3)cc2C1)=NO[C@@H](C)c1cc(-c2c(C)cc(C)cc2C)no1	0.535	-0.295 (inactive)	-0.974 (inactive)	-3.2 (inactive)	0.838	-0.394 (inactive)	-0.186	-0.0011	-1.29	-0.17
CCOC(=O)[C@H](Cc1ccccc1)NC(=O)CCC1CC(OC(=O)NCc2cccc3ccccc23)CC2(CCCC(COC(=O)NCCc3ccc(Cl)cc3)O2)O1 (stereo not given in full)	1.15	-0.69 (inactive)	-0.0785 (inactive)	-0.647 (inactive)	1.3	-0.159 (inactive)	-0.253	0.448	0.974	-0.0922
CC(C)CON=C1C[C@@H](O)[C@@H](O)[C@@H]2[C@@H]3C(=O)N([C@@H](C)c4ccccc4)C(=O)[C@@H]3CC[C@@H]12	-0.413	0.281 (inactive)	0.603 (inactive)	-0.188 (inactive)	0.246	0.3 (inactive)	0.224	0.347	0.114	-0.0286
CC(=O)OC[C@H]1O[C@@H](ON=C2[C@H]3CCn4c(=O)n(-c5ccccc5)c(=O)n4[C@H]3[C@H](O)[C@@H]3O[C@H]23)[C@H](OC(C)=O)[C@@H](OC(C)=O)[C@@H]1OC(C)=O	1.02	-0.436 (inactive)	-0.598 (inactive)	0.083 (inactive)	1.37	0.0967 (inactive)	-0.0409	0.349	0.785	-0.0485
CC(=O)OC[C@H]1O[C@H](CC=NOC(C)CN2CCCc3nc(C)c(C)cc32)C=C[C@@H]1OC(C)=O (stereo not given in full)	1.19	0.489 (inactive)	0.483 (inactive)	-0.344 (inactive)	0.771	1.14 (inactive)	0.0961	0.977	1.04	0.0473
CC(CCN1CCc2nc(-c3ccccc3)c(-c3ccccc3)cc2C1)=NO[C@H](C)c1cn([C@H](CO)Cc2ccccc2)nn1	0.485	-0.0115 (inactive)	-0.989 (inactive)	-4.22 (inactive)	0.381	0.561 (inactive)	0.0272	0.622	-0.0395	-0.122
COc1ccc(OC[C@@H](CO)OC)cc1	-0.601	-0.368 (inactive)	-0.199 (inactive)	-0.302 (inactive)	-0.0777	0.418 (inactive)	-0.185	0.802	-0.176	-0.0381
